Among all 5,500 compounds or so, about 2,000 (36%) were called active. Roughly 18% stayed inconclusive and do not appear here. Rule as the data show it: active = normalized growth mostly below about 0.91 (no sharp cut-off); inconclusive = no clear call, values can overlap the other calls; inactive = mostly above about 0.92. The list shows a part of the results.
Experiment: chemical genetic growth profiling, strain panel (AID 1159580);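 also: tested at 20 µM; growth read once vehicle control cultures reached saturation at 30 °C; 1 = growth at the plate median or of vehicle wells; lower values mean less growth of the strain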
Settings: S. cerevisiae deletion strains, growth OD

Measured: normalized growth

CNC(=O)OCC[N+](C)(C)C
inactive: locus YAL013W, strain DEP1, stronger effect = lower value 0.99 | locus YAL040C, strain CLN3, stronger effect = lower value 1 | locus YCL061C, strain MRC1 (second series), stronger effect = lower value 0.992 | locus YDR363W, strain ESC2, stronger effect = lower value 0.957 | locus YER002W, strain NOP16, stronger effect = lower value 0.968 | locus YJR075W, strain HOC1, stronger effect = lower value 1.01 | locus YNL128W, strain TEP1, stronger effect = lower value 1 | locus YNL153C, strain GIM3, stronger effect = lower value 0.983 | locus YNL175C, strain NOP13, stronger effect = lower value 0.973 | locus YNL197C, strain WHI3, stronger effect = lower value 0.962 | locus YNL224C, strain SQS1, stronger effect = lower value 0.989 | locus YOR083W, strain WHI5 (second series), stronger effect = lower value 0.985
